From PubChem BioAssay (Tox21)
Records with an inconclusive call do not appear. A call without a number means that no potency is given here. A number with no mark means an inactive call. Calls of active or inactive are those of the source. Unless noted, the call rests on the fitted dose curve; in most records, active means well fitted cell-killing curve with a large enough effect in the repeat runs; inconclusive means weak or mixed curves, or effect the other way; inactive means no such curve, though single readings can be large or run the other way.

Target: Retinoic acid receptor RXR-alpha (Homo sapiens) (UniProt P19793)
Sequence (P19793 whole entry, looked up): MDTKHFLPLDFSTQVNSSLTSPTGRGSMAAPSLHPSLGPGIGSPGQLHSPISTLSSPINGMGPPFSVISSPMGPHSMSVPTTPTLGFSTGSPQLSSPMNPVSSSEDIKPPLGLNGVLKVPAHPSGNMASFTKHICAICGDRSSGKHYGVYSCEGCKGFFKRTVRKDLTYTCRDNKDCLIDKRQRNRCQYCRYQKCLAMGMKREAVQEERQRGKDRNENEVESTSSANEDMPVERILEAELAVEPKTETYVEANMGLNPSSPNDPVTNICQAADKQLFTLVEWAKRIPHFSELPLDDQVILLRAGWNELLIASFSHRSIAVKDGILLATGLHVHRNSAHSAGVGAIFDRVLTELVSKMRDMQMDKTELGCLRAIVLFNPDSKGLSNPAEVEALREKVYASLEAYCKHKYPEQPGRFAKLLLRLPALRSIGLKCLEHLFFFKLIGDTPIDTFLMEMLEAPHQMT
Test: qHTS assay to identify small molecule agonists of the RXR signaling pathway (AID 1159527; calls by dose curve; further: nearly all actives have a fitted effect of over 35% in size)
Conditions: HEK293T RXRa-UAS-bla, beta-lactamase ratio, 16 h; series mostly up to 35.3 µM
In short: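 GeneBLAzer RXR-alpha-UAS-bla HEK 293T cells in 2% charcoal-stripped FBS medium were exposed to compounds for 16 hr at 37 C in agonist mode. Beta-lactamase reporter read as 460/530 nm FRET ratio after 2 hr substrate loading.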

| Structure (SMILES) | Potency |
| --- | --- |
| CC(=O)OCC(=O)[C@@]1(O)CCC2C3CCC4=CC(=O)CC[C@]4(C)C3[C@@H](O)C[C@@]21C (stereo not given in full) | inactive |
| COc1ccc2c(c1)c(CC(=O)OCC(=O)O)c(C)n2C(=O)c1ccc(Cl)cc1 | inactive |
| O=c1cc(CO)occ1O | inactive |
| CS(=O)(=O)O | inactive |
| c1ccc(CC2=NCCN2)cc1 | inactive |
| COCCCOCCCOC | inactive |

System: not listed separately
Test: qHTS assay to identify small molecule agonists of the RXR signaling pathway - cell viability counter screen (AID 1159529); further: nearly all actives have a fitted effect of over 50% in size
Conditions: RXR-alpha-bla HEK293T viability, CellTiter-Glo, 16 h; series mostly up to 35.3 µM
In short: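 RXR-alpha-UAS-bla HEK 293T cells in medium with 2% charcoal-stripped FBS were pre-incubated 5 hr, then compound-treated 16 hr at 37 C. Viability was read by CellTiter-Glo luminescence in the same wells as the beta-lactamase assay, with tetraoctyl ammonium bromide as positive control.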

| Structure (SMILES) | Potency | activity change, negative = cytotoxicity |
| --- | --- | --- |
| CCC=O | inactive |  |
| CC(=O)OC/C=C(\C)CC/C=C(\C)CCC=C(C)C | inactive |  |
| CC(C)OC(=O)c1ccccc1 | inactive |  |
| CCCCCCCCCCCCN(CCCCCCCCCCCC)CCCCCCCCCCCC | inactive |  |
| C1CN(CCOCCN2CCOCC2)CCO1 | inactive |  |
| O=C[C@H](O)[C@@H](O)[C@H](O)[C@H](O)CO | inactive |  |
| CCOC(=O)c1cccc(N)c1 | inactive |  |
| CC(C)CCCC(C)N (stereo not given) | inactive |  |
| C=CCOCC(CC)(CO)COCC=C | inactive |  |
| CCSC(=O)N(CC(C)C)CC(C)C | inactive |  |
| CC(C)CNCC(C)C | inactive |  |
| CC(C)(O)C#CC(C)(C)O | inactive |  |
| CC(C)(CC(=O)O)C(=O)O | inactive |  |
| CC(=O)CC(C)C | inactive |  |
| Cc1sccc1Br | inactive |  |
| N[C@H]1CN(c2c(F)cc3c(=O)c(C(=O)O)cn(C4C[C@H]4F)c3c2Cl)CC12CC2 (stereo not given in full) | inactive |  |
| CC(NC(CCc1ccccc1)C(=O)O)C(=O)N1C(=O)N(C)CC1C(=O)O (stereo not given) | inactive |  |

| Structure (SMILES) | Potency | activity change, negative = cytotoxicity |
| --- | --- | --- |
| Cc1cccn2c(=O)c(-c3nnn[nH]3)cnc12 | inactive |  |
| CCCCC/C=C\CCC=O | inactive |  |
| CCC(C)S (stereo not given) |  | 0.658% [at 2.72 µM] |
| CC(C)NC(=O)NC(C)C | inactive |  |
| CC(C)NCCCC1(C(N)=O)c2ccccc2-c2ccccc21 | inactive |  |
| C=C(C)CS(=O)(=O)O | inactive |  |
| NS(=O)(=O)c1ccc(C(=O)O)cc1 | inactive |  |
| CCC(C)C1CCCCC1=O (stereo not given) | inactive |  |
| COc1cc(C(=O)N2CCCCCCC2)cc(OC)c1OC | inactive |  |
| CCCCCCCCS(=O)(=O)Cl | inactive |  |
| O=c1[nH]c(=O)n([C@H]2C[C@H](O)[C@@H](CO)O2)cc1I | inactive |  |
| CC(=O)OCC(=O)[C@@]1(O)CCC2C3CCC4=CC(=O)CC[C@]4(C)C3[C@@H](O)C[C@@]21C (stereo not given in full) | inactive |  |
| COc1ccc2c(c1)c(CC(=O)OCC(=O)O)c(C)n2C(=O)c1ccc(Cl)cc1 | inactive |  |
| O=c1cc(CO)occ1O | inactive |  |
| CS(=O)(=O)O | inactive |  |
| c1ccc(CC2=NCCN2)cc1 | inactive |  |
| COCCCOCCCOC | inactive |  |
